# Data as given in the supplement of paper PMC6089552.
# About 300 (9.4%) of roughly 3,200 compounds showed activity. The sample holds actives, similar compounds and a random draw of the others, so the mix is not that of the screen. A number with no mark means an inactive call.
# Tested on: A673/TR/shEF
# Test: cell viability (LOESS-normalised, relative to median of negative controls) (log2 ratio); higher = more viable cells (less compound effect), active = hit call of the paper (over 3 MAD below the median)
# Conditions: treatment time: 72 h
# Procedure, shortened: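 Viability of A673/TR/shEF Ewing sarcoma cells was determined by CellTiter-Glo luminescence. The cells, at 1,500 per well in 384-well plates, were grown with or without doxycycline from 24 h before compound addition to switch on EWS-FLI1 shRNA knockdown, then exposed for three days to library compounds at two or more concentrations or to DMSO controls. Signals were LOESS-corrected plate by plate, normalised to the negative-control median and log2-transformed.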
# [1] = 0.25 µM, library screen: screen1, EWS-FLI1 expression: high (no doxycycline)
# [2] = 0.25 µM, library screen: screen1, EWS-FLI1 expression: low (doxycycline-induced shRNA knockdown)
# [3] = 2.5 µM, library screen: screen1, EWS-FLI1 expression: high (no doxycycline)
# [4] = 2.5 µM, library screen: screen1, EWS-FLI1 expression: low (doxycycline-induced shRNA knockdown)
# [5] = 0.25 µM, library screen: screen2, EWS-FLI1 expression: high (no doxycycline)
# [6] = 0.25 µM, library screen: screen2, EWS-FLI1 expression: low (doxycycline-induced shRNA knockdown)
# [7] = 2.5 µM, library screen: screen2, EWS-FLI1 expression: high (no doxycycline)
# [8] = 2.5 µM, library screen: screen2, EWS-FLI1 expression: low (doxycycline-induced shRNA knockdown)
# [9] = 0.103 µM, library screen: screen3, EWS-FLI1 expression: high (no doxycycline)
# [10] = 0.103 µM, library screen: screen3, EWS-FLI1 expression: low (doxycycline-induced shRNA knockdown)
# [11] = 0.308 µM, library screen: screen3, EWS-FLI1 expression: high (no doxycycline)
# [12] = 0.308 µM, library screen: screen3, EWS-FLI1 expression: low (doxycycline-induced shRNA knockdown)
# [13] = 0.926 µM, library screen: screen3, EWS-FLI1 expression: high (no doxycycline)
# [14] = 0.926 µM, library screen: screen3, EWS-FLI1 expression: low (doxycycline-induced shRNA knockdown)
# [15] = 2.8 µM, library screen: screen3, EWS-FLI1 expression: high (no doxycycline)
# [16] = 2.8 µM, library screen: screen3, EWS-FLI1 expression: low (doxycycline-induced shRNA knockdown)
# [17] = 8.3 µM, library screen: screen3, EWS-FLI1 expression: high (no doxycycline)
# [18] = 8.3 µM, library screen: screen3, EWS-FLI1 expression: low (doxycycline-induced shRNA knockdown)
# [19] = 25 µM, library screen: screen3, EWS-FLI1 expression: high (no doxycycline)
# [20] = 25 µM, library screen: screen3, EWS-FLI1 expression: low (doxycycline-induced shRNA knockdown)
smiles,measurement,setting,value
N[C@@H](CSCSC[C@H](N)C(=O)O)C(=O)O,cell viability (log2),[1],0.0746
same,cell viability (log2),[2],0.0305
same,cell viability (log2),[3],0.129
same,cell viability (log2),[4],0.147
N#Cc1c(-c2ccc(Br)cc2)cc(-c2ccc3c(c2)OCO3)c(C#N)c1N,cell viability (log2),[1],0.0622
same,cell viability (log2),[2],0.109
same,cell viability (log2),[3],0.154
same,cell viability (log2),[4],0.0524
CCCc1occc(=O)c1C=CO,cell viability (log2),[1],-0.0143
same,cell viability (log2),[2],0.0143
same,cell viability (log2),[3],0.203
same,cell viability (log2),[4],0.0516
Nc1ccc(S(=O)(=O)Nc2ccnn2-c2ccccc2)cc1,cell viability (log2),[1],0.0545
same,cell viability (log2),[2],-0.0171
same,cell viability (log2),[5],0.053
same,cell viability (log2),[6],0.048
same,cell viability (log2),[3],0.14
same,cell viability (log2),[4],0.0403
same,cell viability (log2),[7],-0.179 (active)
same,cell viability (log2),[8],-0.12 (active)
Nc1ccc(S(=O)(=O)Nc2ncccn2)cc1,cell viability (log2),[9],0.169
same,cell viability (log2),[10],0.0541
same,cell viability (log2),[1],0.0966
same,cell viability (log2),[2],0.142
same,cell viability (log2),[11],0.163
same,cell viability (log2),[12],0.0301
same,cell viability (log2),[13],0.117
same,cell viability (log2),[14],0.108
same,cell viability (log2),[3],0.146
same,cell viability (log2),[4],0.202
same,cell viability (log2),[15],0.14
same,cell viability (log2),[16],0.0823
same,cell viability (log2),[17],0.0532
same,cell viability (log2),[18],0.0153
same,cell viability (log2),[19],0.0911
same,cell viability (log2),[20],0.15
Nc1ccc(S(=O)(=O)Nc2ccccn2)cc1,cell viability (log2),[1],0.0477
same,cell viability (log2),[2],0.097
same,cell viability (log2),[3],0.18
same,cell viability (log2),[4],0.163
COC(=O)C[C@H]1C(C)(C)C(=O)[C@@H]2CC3C4=CC(=O)O[C@@H](c5ccoc5)[C@]4(C)CC[C@@H]3[C@@]1(C)C2=O (some centres not stated),cell viability (log2),[1],0.00456
same,cell viability (log2),[2],0.0839
same,cell viability (log2),[3],0.0543
same,cell viability (log2),[4],0.0477
COc1ccc2c(c1)O[C@@H]1c3ccc(OC)cc3OC[C@H]21,cell viability (log2),[1],0.0429
same,cell viability (log2),[2],0.176
same,cell viability (log2),[3],0.0512
same,cell viability (log2),[4],0.136
C[C@H]1O[C@@H](O[C@H]2[C@@H](O)C[C@H](O[C@H]3[C@@H](O)C[C@H](O[C@H]4CC[C@@]5(C)[C@H](CC[C@@H]6[C@@H]5CC[C@]5(C)[C@@H](C7=CC(=O)OC7)CC[C@]65O)C4)O[C@@H]3C)O[C@@H]2C)C[C@H](O)[C@@H]1O,cell viability (log2),[1],-2.45 (active)
same,cell viability (log2),[2],-2.04 (active)
same,cell viability (log2),[3],-3.94 (active)
same,cell viability (log2),[4],-4.23 (active)
C[C@]12CC[C@H](O)C[C@H]1C[C@@H]1OC13C2[C@H](O)C(=O)[C@]1(C)[C@@H](C2=CC(=O)OC2)CC[C@]31O (some centres not stated),cell viability (log2),[1],0.026
same,cell viability (log2),[2],-0.0692
same,cell viability (log2),[3],0.111
same,cell viability (log2),[4],-0.106
C[C@H]1O[C@@H](O[C@H]2[C@@H](O)C[C@H](O[C@H]3[C@@H](O)C[C@H](O[C@H]4CC[C@@]5(C)[C@H](CC[C@@H]6[C@@H]5C[C@@H](O)[C@]5(C)[C@@H](C7=CC(=O)OC7)CC[C@]65O)C4)O[C@@H]3C)O[C@@H]2C)C[C@H](O)[C@@H]1O,cell viability (log2),[1],-0.0229
same,cell viability (log2),[2],-0.153
same,cell viability (log2),[3],-2.32 (active)
same,cell viability (log2),[4],-1.91 (active)
CC(=O)N[C@@H]1[C@@H](O)[C@H](O)[C@@H](CO)O[C@H]1O,cell viability (log2),[1],0.0385
same,cell viability (log2),[2],0.0648
same,cell viability (log2),[3],0.0809
same,cell viability (log2),[4],0.0429
CC(C)CC1NC(=O)C(Cc2ccccc2)NC(=O)C(CCN)NC(=O)C(NC(=O)C(CCN)NC(=O)C(CCO)NC(=O)C(CCN)NC=O)CCNC(=O)C(CCO)NC(=O)C(CCN)NC(=O)C(CCN)NC1=O.COc1cc(Cc2cnc(N)nc2N)cc(OC)c1OC (configuration not stated),cell viability (log2),[1],0.0686
same,cell viability (log2),[2],0.0873
same,cell viability (log2),[3],0.182
same,cell viability (log2),[4],0.054
Cc1ccccc1N1CCN(S(=O)(=O)C[C@]23CCC(CC2NC(=O)[C@@H](N)CCS(C)(=O)=O)C3(C)C)CC1 (some centres not stated),cell viability (log2),[5],0.163
same,cell viability (log2),[6],0.172
same,cell viability (log2),[7],0.18
same,cell viability (log2),[8],0.0913
CC(C)=CCCC1(C)C=Cc2c(O)c3c(c(CC=C(C)C)c2O1)OC12C(=CCCC1C(C)(C)OC2(CC=C(C)C(=O)O)C(=O)O)C3=O (configuration not stated),cell viability (log2),[1],0.0468
same,cell viability (log2),[2],-0.0618
same,cell viability (log2),[3],0.121
same,cell viability (log2),[4],0.0265
CN(C)C(=O)/N=N/C(=O)N(C)C,cell viability (log2),[5],0.0755
same,cell viability (log2),[6],0.0201
same,cell viability (log2),[7],0.21
same,cell viability (log2),[8],0.117
Cc1cnc(C(=O)NCCc2ccc(S(=O)(=O)NC(=O)NC3CCCCC3)cc2)cn1,cell viability (log2),[9],0.103
same,cell viability (log2),[10],0.0573
same,cell viability (log2),[5],0.139
same,cell viability (log2),[6],-0.00978
same,cell viability (log2),[11],0.195
same,cell viability (log2),[12],0.0857
same,cell viability (log2),[13],0.143
same,cell viability (log2),[14],0.063
same,cell viability (log2),[7],0.155
same,cell viability (log2),[8],0.035
same,cell viability (log2),[15],0.0953
same,cell viability (log2),[16],0.0849
same,cell viability (log2),[17],0.13
same,cell viability (log2),[18],0.0833
same,cell viability (log2),[19],0.172
same,cell viability (log2),[20],0.135
CCC1=C(C)CN(C(=O)NCCc2ccc(S(=O)(=O)NC(=O)NC3CCC(C)CC3)cc2)C1=O (configuration not stated),cell viability (log2),[9],0.065
same,cell viability (log2),[10],0.0619
same,cell viability (log2),[11],-0.018
same,cell viability (log2),[12],0.0454
same,cell viability (log2),[13],-0.0554
same,cell viability (log2),[14],-0.00949
same,cell viability (log2),[15],0.0264
same,cell viability (log2),[16],-0.0201
same,cell viability (log2),[17],-0.0146
same,cell viability (log2),[18],-0.0784
same,cell viability (log2),[19],-0.481 (active)
same,cell viability (log2),[20],-0.408 (active)
COc1ccc(Cl)cc1C(=O)NCCc1ccc(S(=O)(=O)NC(=O)NC2CCCCC2)cc1,cell viability (log2),[9],0.115
same,cell viability (log2),[10],0.0621
same,cell viability (log2),[1],0.0607
same,cell viability (log2),[2],0.0399
same,cell viability (log2),[5],0.171
same,cell viability (log2),[6],0.0382
same,cell viability (log2),[11],0.175
same,cell viability (log2),[12],0.0954
same,cell viability (log2),[13],0.104
same,cell viability (log2),[14],0.103
same,cell viability (log2),[3],0.0749
same,cell viability (log2),[4],0.0806
same,cell viability (log2),[7],0.0699
same,cell viability (log2),[8],0.0189
same,cell viability (log2),[15],0.125
same,cell viability (log2),[16],0.0778
same,cell viability (log2),[17],0.113
same,cell viability (log2),[18],0.0685
same,cell viability (log2),[19],0.0907
same,cell viability (log2),[20],0.0579
CC1(C)[C@@H](O[C@@H]2O[C@H](C(=O)O)[C@@H](O)[C@H](O)[C@H]2O[C@@H]2O[C@H](C(=O)O)[C@@H](O)[C@H](O)[C@H]2O)CC[C@]2(C)[C@H]3C(=O)C=C4[C@@H]5C[C@@](C)(C(=O)O)CC[C@]5(C)CC[C@@]4(C)[C@]3(C)CC[C@@H]12,cell viability (log2),[1],0.061
same,cell viability (log2),[2],0.0758
same,cell viability (log2),[3],0.126
same,cell viability (log2),[4],0.123
